# AMPAR-TARP mod: modulators of GluA2-stargazin AMPA receptor complexes, primary screen, cell-based, membrane potential dye; 40,000 compounds, 3.5% hits; calls only at 30 µM; Voltage-dependent calcium channel gamma-2 subunit (Mus musculus) + Glutamate receptor 2 …; HEK293 GluA2+stargazin, membrane potential dye (FDSS), glutamate EC50; hits were called plate by plate, in both directions; AID 1259245, 2017;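 active = any of four per-well response measures lying three or more SD from its plate-wide compound average, in either direction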
# Target sequence (O88602 whole entry, looked up): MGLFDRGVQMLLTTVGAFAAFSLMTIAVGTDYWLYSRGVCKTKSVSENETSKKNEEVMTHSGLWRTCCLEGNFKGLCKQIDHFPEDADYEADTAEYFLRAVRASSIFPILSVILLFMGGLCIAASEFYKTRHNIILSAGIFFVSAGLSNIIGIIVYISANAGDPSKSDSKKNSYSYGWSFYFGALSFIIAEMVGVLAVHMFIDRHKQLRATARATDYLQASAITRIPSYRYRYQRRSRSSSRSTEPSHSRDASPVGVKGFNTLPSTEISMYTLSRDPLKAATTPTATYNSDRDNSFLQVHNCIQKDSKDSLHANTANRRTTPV
# Target sequence (P19491 whole entry, looked up): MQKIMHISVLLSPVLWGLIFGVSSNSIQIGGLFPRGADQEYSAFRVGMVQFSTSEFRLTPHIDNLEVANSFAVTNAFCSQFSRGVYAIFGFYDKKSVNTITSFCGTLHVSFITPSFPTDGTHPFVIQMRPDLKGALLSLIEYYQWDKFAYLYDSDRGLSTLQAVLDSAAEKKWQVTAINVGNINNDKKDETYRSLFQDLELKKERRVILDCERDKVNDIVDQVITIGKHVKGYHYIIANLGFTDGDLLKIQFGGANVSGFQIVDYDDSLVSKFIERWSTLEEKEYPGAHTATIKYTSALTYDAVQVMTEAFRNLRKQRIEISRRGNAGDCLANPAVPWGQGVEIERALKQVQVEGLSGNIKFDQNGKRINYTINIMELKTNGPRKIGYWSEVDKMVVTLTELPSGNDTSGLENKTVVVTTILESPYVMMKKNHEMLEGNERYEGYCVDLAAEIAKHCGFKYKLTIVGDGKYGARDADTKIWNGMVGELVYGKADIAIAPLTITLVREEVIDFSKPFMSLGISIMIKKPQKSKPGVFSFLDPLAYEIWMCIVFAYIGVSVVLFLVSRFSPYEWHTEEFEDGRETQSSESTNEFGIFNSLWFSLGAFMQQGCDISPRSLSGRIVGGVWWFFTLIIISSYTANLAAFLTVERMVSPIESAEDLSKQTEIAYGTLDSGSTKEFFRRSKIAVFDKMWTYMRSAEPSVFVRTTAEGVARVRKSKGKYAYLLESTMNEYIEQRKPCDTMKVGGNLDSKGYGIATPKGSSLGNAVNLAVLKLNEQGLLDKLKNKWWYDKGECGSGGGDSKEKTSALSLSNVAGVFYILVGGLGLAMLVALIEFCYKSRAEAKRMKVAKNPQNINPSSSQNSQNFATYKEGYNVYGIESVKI
# GIRK2 activator: activators of NPY4-receptor-primed GIRK2 channels, summary, cell-based, HEK293, thallium flux; HEK293 GIRK2/NPY4 cells, thallium flux fluorescence; G protein-activated inward rectifier potassium channel 2 (Homo sapiens), P48051; AID 1259324, 2017; activation (% efficacy), % for hits at 37.5 µM; 34,000 tested, under 10 active;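 active = primary screen hit, no activity in plain HEK293 cells, and in GIRK2-only cells above 5% efficacy rising with concentration; inactive = the rest, including fluorescent compounds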;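 also: efficacy is normalized control-subtracted fluorescence 15 s after thallium addition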
# Starred values were filed as active, the others as inactive; i = inactive; . = no result shown; + = active, no number; [ ] = remark or other dose. This is one part of a sample in which hits are shown more often than they occur.
SMILES,AMPAR-TARP mod,GIRK2 activator
O=C(Nc1ccc(-n2cnnn2)cc1)c1csc(-c2cnccn2)n1,i,i
O=C(Nc1ccc2c(c1)N(C(=O)c1cccs1)CC2)c1ccc2ccccc2c1,.,i
CCOc1ccc(-n2ccnc(SCC(=O)c3ccc(OC)cc3)c2=O)cc1,i,.
O=C(Nc1cc(-c2ccccc2)nn1CCO)c1ccco1,i,i
Cc1ccc(-c2nn(C)c(=O)c3ccccc23)cc1CNS(C)(=O)=O,i,.
O=C(Cn1cnc(-c2cccs2)cc1=O)NCc1ccccc1OC(F)(F)F,i,i
O=C(Nc1cccc(Cl)c1)Nc1cccc(-c2cnc3n2CCC3)c1,i,i
COC(=O)Cn1c(=O)c2c(nc3n(-c4ccccc4OC)c(C)c(C)n23)n(C)c1=O,i,.
O=C(NCC1CCN(c2ncccn2)CC1)Nc1cccc(C(F)(F)F)c1,+,i
COc1cccc(CCNC(=O)CC2CCCCN2S(=O)(=O)c2ccccc2)c1 (centres undefined),i,.
CCS(=O)(=O)N1CCCc2cc(NC(=O)NCc3ccccc3)ccc21,i,i
COc1ccc(SCCC(=O)Nc2ccc3c(c2)C(=O)NC3=O)cc1,+,i
O=C(Nc1ccc2nccnc2c1)c1ccc2c(c1)OCCO2,+,i
O=C(NCC(F)(F)F)C1CCN(C(=O)CSCc2ccccc2)CC1,.,i
O=C(CSc1nccn(-c2ccc(F)cc2)c1=O)Nc1ccc(F)cc1,i,.
O=C(Nc1ccc2cn[nH]c2c1)c1ccc(=O)[nH]n1,+,i
Cc1ccc(OCC(O)Cn2c(N3CCN(C)CC3)nc3c2c(=O)n(C)c(=O)n3C)cc1C (centres undefined),+,.
Cc1ccc(C)c(N2C(=O)N(Cc3ccccc3F)C3CS(=O)(=O)CC32)c1 (centres undefined),+,i
Cc1ccc(-n2ncc3c(=O)n(NC(=O)c4ccccc4)cnc32)cc1,i,i
O=C(NCc1ccccc1)NCC(c1ccco1)N1CCOCC1 (centres undefined),i,i
NC(=O)c1ccc(NC(=O)CCN2C(=O)c3ccccc3S2(=O)=O)cc1,i,i
O=C(NCC(c1cccc2ccccc12)N1CCOCC1)C(=O)Nc1ccccc1Cl (centres undefined),i,.
CCS(=O)(=O)N1CCN(c2ccc(Nc3cccc(C)n3)nn2)CC1,+,i
OC(CNC1CCCC1)COCC12CC3CC(CC(C3)C1)C2 (centres undefined),i,i
CCOC(=O)c1c(NC(=O)c2ccnn2C)sc2c1CCCC2,.,i
SMILES,AMPAR-TARP mod,GIRK2 activator
Cc1cc(NC(=O)CN2CCC(c3nnc(-c4ccco4)s3)CC2)no1,.,i
Cn1nccc1C(=O)Nc1nc(-c2ccccc2)c(C(=O)c2ccccc2)s1,.,i
Cc1cccc(NC2SC(=O)N(Cc3ccccc3)C2=O)c1 (centres undefined),+,i
CCCc1c(C(=O)NCc2ccccc2OC)nnn1-c1ccccc1,i,i
CCSc1nn(CC(=O)Nc2cccc(SC)c2)c(N)c1S(=O)(=O)c1ccc(C)cc1,i,.
O=C(NCCCn1ccnc1)c1ccc(S(=O)(=O)N2CCOCC2)o1,i,i
COc1ccc(CCNC(=O)NCC(O)Cc2ccccc2)cc1 (centres undefined),i,i
O=S(=O)(NCC(O)c1ccc(C(F)(F)F)cc1)c1ccc(OC(F)(F)F)cc1 (centres undefined),+,.
COc1ccc(OCC(=O)Nc2nonc2-c2ccccc2)cc1,i,i
COC(=O)c1ccccc1NC(=O)CSc1nccnc1N1CCSCC1,+,i
CC(C)Sc1ccc(CC(=O)N2CCC(C(=O)Nc3nccs3)CC2)cc1,.,i
Cc1ccc(CNC(=O)CC2Nc3cc(C)c(C)cc3NC2=O)cc1 (centres undefined),+,.
CCOC(=O)C1=C(C)NC(=O)NC1c1ccc(OC)cc1 (centres undefined),i,.
Cc1cc(C)n(CCNC(=O)Cn2c(-c3cnccn3)nc3ccccc32)n1,i,i
O=C(COc1ccc(C(=O)c2ccccc2)cc1)NCCn1nc(-c2ccc(Cl)cc2)ccc1=O,+,i
COc1ccc(C(=O)Nc2nnc(-c3ccccc3OC)o2)cc1,i,.
COCCn1c(=O)c2c(nc(-n3nc(C)cc3C)n2Cc2ccc(F)cc2)n(C)c1=O,+,i
O=C(Nc1cccc(-c2cnc3n2CCC3)c1)c1cc(-c2ccco2)on1,+,i
Cn1c(-c2ccccn2)nn(CCNC(=O)c2ccccc2F)c1=O,i,i
CC(=O)N1CCN(c2oc(-c3ccccc3)nc2S(=O)(=O)c2ccccc2)CC1,i,i

# From PubChem BioAssay
